Active and inactive are the calls of the source.
What was measured:
[1] = compounds binding Alexa647 anti-His antibody – biochemical, small-molecule microarray, 635 nm fluorescence, artefact control for SMM control protein annotation, primary screen (AID 1128); details: higher = more signal;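 note: score merges feature fluorescence with signal-to-noise for each printed compound spot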
[2] = test system: Human papillomavirus type 1a E7 protein (residues 1-88); test: HPV1a E7 small-molecule binders, primary screen, biochemical, small-molecule microarray, residues 1-88, 635 nm (AID 1129); details: small-molecule microarray binding, fluorescence 635 nm; higher = more signal
[3] = molecular target: Focal adhesion kinase 1 (Homo sapiens) (UniProt Q05397); test: PTK2 protein binding on printed compound slides – biochemical, small-molecule microarray, 635/667 nm fluorescence, BSA, DTT, primary screen (AID 1130); details: 635 nm fluorescence, higher = more signal;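 note: composite of spot emission at 667 nm and signal to noise over triplicate slides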
[4] = test system: Fibrinogen (Alexa647-labelled); test: Alexa647-fibrinogen binding to printed small molecules – biochemical, small-molecule microarray, 635/667 nm fluorescence, artefact control for SMM control-protein annotation, profiling panel (AID 1131); details: fibrinogen-A647 binding fluorescence, higher = more signal;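 note: z-score merges 667 nm fluorescence with per-spot signal-to-noise over triplicate slides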
[5] = molecular target: Follistatin (Homo sapiens) (UniProt P19883); test: FST protein binding to printed compounds – biochemical, small-molecule microarray, 635/667 nm fluorescence, primary screen (AID 1132); details: 635 nm fluorescence, higher = more signal
[6] = molecular target: Fibroblast growth factor 2 (Homo sapiens) (UniProt P09038); test: basic fibroblast growth factor binding to printed compounds – biochemical, small-molecule microarray, 635/667 nm fluorescence, primary screen (AID 1133); details: FGF2, fluorescence 635/667, higher = more signal
[7] = JC-1 mitochondrial potential readout, lung cancer cells – cell-based, A549, JC-1 fluorescence, basal, 24 h, 100 nL, profiling panel (AID 1138); details: higher = more signal;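 note: A549 lung adenocarcinoma cells under basal conditions with no added stimulus; test concentration not given here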
[8] = test system: Lefty1; test: Lefty1 protein binding to printed compounds – biochemical, small-molecule microarray, 635/667 nm fluorescence, primary screen (AID 1139); details: fluorescence 635/667, higher = more signal
[9] = test system: wheat germ agglutinin (Triticum aestivum), Alexa647-labelled; test: Alexa647-WGA lectin binding to printed small molecules – biochemical, small-molecule microarray, 635/667 nm fluorescence, artefact control for SMM control-protein annotation, profiling panel (AID 1140); details: WGA-A647 binding, 635 nm fluorescence, higher = more signal;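 note: score merges 667 nm feature emission with signal to noise over triplicate slides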
[10] = molecular target: Luciferin 4-monooxygenase (Photinus pyralis) (UniProt P08659); test: inhibition of purified Photinus pyralis luciferase – biochemical, luminescence, purified enzyme, 2006 set, primary screen (AID 1141); details: purified firefly luciferase, SteadyGlo luminescence, 30 min; higher = more signal, called active from +8 up or from −8 down;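 note: cell-free assay with purified firefly luciferase at 100 ng per well in PBS; test concentration not given here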
Sequence of Luciferin 4-monooxygenase (Photinus pyralis) (P08659 whole entry, looked up): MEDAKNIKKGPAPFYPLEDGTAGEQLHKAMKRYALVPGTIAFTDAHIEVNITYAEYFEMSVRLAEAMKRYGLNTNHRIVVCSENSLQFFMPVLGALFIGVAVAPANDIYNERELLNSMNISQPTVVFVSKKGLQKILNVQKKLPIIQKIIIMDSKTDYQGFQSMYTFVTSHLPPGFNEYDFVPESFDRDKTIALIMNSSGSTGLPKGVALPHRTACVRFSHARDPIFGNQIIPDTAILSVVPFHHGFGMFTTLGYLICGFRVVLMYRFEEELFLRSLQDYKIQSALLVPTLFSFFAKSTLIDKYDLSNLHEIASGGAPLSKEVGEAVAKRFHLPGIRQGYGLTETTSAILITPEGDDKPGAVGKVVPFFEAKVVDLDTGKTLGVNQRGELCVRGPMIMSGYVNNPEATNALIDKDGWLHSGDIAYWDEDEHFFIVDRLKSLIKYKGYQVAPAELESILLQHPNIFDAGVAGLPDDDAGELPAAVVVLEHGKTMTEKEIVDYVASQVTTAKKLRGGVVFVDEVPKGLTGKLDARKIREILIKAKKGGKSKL

Sequence of Fibroblast growth factor 2 (Homo sapiens) (P09038 whole entry, looked up): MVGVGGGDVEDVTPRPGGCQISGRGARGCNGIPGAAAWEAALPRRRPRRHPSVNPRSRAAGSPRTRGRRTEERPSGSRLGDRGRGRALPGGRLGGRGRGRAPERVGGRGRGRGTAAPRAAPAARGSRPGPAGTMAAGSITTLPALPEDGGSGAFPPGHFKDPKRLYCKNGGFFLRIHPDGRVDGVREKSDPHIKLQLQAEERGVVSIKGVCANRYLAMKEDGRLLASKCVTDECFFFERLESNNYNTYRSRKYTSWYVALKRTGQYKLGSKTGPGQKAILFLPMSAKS
Sequence of Follistatin (Homo sapiens) (P19883 whole entry, looked up): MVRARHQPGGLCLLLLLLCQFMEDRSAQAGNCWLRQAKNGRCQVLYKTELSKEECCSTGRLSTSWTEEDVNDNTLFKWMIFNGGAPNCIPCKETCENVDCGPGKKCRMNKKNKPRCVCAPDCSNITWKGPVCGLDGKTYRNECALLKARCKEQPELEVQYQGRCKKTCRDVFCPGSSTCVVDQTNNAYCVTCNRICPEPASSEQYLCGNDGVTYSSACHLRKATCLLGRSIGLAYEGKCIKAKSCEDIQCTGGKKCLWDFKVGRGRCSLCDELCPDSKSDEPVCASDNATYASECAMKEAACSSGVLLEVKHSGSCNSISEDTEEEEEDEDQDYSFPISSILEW
Sequence of Focal adhesion kinase 1 (Homo sapiens) (Q05397 whole entry, looked up): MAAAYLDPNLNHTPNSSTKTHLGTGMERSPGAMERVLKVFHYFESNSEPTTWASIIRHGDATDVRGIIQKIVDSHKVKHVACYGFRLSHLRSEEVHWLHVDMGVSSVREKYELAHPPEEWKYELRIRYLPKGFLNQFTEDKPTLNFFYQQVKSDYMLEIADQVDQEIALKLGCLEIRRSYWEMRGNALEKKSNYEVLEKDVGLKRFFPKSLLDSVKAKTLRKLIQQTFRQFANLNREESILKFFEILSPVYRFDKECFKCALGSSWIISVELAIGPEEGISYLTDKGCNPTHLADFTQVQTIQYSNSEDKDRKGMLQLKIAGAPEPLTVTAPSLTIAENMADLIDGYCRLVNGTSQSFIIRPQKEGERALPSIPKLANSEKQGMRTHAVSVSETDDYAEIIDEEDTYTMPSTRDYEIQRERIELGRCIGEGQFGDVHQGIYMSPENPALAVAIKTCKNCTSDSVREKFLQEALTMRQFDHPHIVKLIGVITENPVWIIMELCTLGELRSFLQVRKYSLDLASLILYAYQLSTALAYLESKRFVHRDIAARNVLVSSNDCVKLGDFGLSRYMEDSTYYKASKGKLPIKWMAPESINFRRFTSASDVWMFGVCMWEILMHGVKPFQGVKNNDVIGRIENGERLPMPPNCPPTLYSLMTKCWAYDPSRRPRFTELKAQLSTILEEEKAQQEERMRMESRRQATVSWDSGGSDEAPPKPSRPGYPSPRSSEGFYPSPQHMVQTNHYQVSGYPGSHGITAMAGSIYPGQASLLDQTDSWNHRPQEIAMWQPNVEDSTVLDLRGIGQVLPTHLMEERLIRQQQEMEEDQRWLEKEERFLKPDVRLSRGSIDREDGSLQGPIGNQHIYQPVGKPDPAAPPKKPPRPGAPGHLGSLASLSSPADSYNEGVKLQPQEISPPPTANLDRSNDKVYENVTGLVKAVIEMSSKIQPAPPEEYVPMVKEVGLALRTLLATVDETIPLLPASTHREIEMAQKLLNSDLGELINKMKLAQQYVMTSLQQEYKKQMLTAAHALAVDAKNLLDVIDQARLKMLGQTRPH

SMILES: CC(C)(C)OC(=O)CC[C@]1(C(=O)NCCN2CCOCC2)N=C(c2ccc(OCCCO)cc2)O[C@H]1c1ccccc1CN=[N+]=[N-]
- composite z-score [1]: 2.63
- composite z-score [2]: 1.17
- composite z-score [3]: 1.17
- composite z-score [4]: 0.75
- composite z-score [5]: -0.651
- composite z-score [6]: -0.962
- z-score [7]: 0.22
- composite z-score [8]: -0.697
- composite z-score [9]: 1.31
- z-score [10]: -0.736 (inactive)

SMILES: COC(=O)c1ccc(C#CC(NP(=O)(c2ccccc2)c2ccccc2)c2ccccc2)cc1 (stereo not given)
- composite z-score [1]: 0.15
- composite z-score [2]: 1.18
- composite z-score [3]: 0.671
- composite z-score [4]: 0.963
- composite z-score [5]: 1.41
- composite z-score [6]: -0.0037
- z-score [7]: 1.53
- composite z-score [8]: 0.468
- composite z-score [9]: 1.43
- z-score [10]: 0.853 (inactive)

SMILES: COC(=O)C[C@H]1O[C@]2(C(=O)N(C)c3ccccc32)[C@@H](C)[C@@H]1[Si](C)(C)c1ccc(OC)cc1
- composite z-score [1]: 0.284
- composite z-score [2]: 0.824
- composite z-score [3]: 0.0035
- composite z-score [4]: 0.728
- composite z-score [5]: 0.328
- composite z-score [6]: 0.792
- z-score [7]: 0.569
- composite z-score [8]: 1.33
- composite z-score [9]: 0.332
- z-score [10]: -0.274 (inactive)

SMILES: CCCC[C@@H]1C[C@H]1[C@@H](NC(=O)c1cccs1)c1ccc(Cl)cc1
- composite z-score [1]: -0.492
- composite z-score [2]: -1.19
- composite z-score [3]: -0.393
- composite z-score [4]: -1.26
- composite z-score [5]: -1.44
- composite z-score [6]: -1.6
- z-score [7]: -0.363
- composite z-score [8]: -1.58
- composite z-score [9]: -0.746
- z-score [10]: 0.191 (inactive)

SMILES: CCCC=C(CCC)[C@@H](NS(=O)(=O)c1ccc(-c2ccccc2)cc1)c1ccc(C(=O)OC)cc1
- composite z-score [1]: 0.5
- composite z-score [2]: -0.997
- composite z-score [3]: -0.15
- composite z-score [4]: -0.285
- composite z-score [5]: -0.407
- composite z-score [6]: -0.624
- z-score [7]: -2.58
- composite z-score [8]: -0.707
- composite z-score [9]: -0.153
- z-score [10]: 1.67 (inactive)

SMILES: CCOC(=O)[C@H]1C/C=C/C[C@H](C(=O)OCC)C(=O)O[C@H]2[C@@H](OC)O[C@H](CO)[C@@H](OC(=O)Nc3ccc(Br)cc3)[C@@H]2OC1=O
- composite z-score [1]: 0.441
- composite z-score [2]: 1.21
- composite z-score [3]: 0.361
- composite z-score [4]: 0.708
- composite z-score [5]: 0.623
- composite z-score [6]: 0.376
- z-score [7]: -2.32
- composite z-score [8]: 0.588
- composite z-score [9]: 1.21
- z-score [10]: -1.72 (inactive)

SMILES: O=C/C=C/c1ccc(/C=C/c2ccccc2)cc1
- composite z-score [1]: 1.52
- composite z-score [2]: -0.483
- composite z-score [3]: -0.313
- composite z-score [4]: -1.86
- composite z-score [5]: 0.828
- composite z-score [6]: 0.168
- z-score [7]: 1.39
- composite z-score [8]: -0.134
- composite z-score [9]: 0.633
- z-score [10]: -3.83 (inactive)

SMILES: CC/C=C/C(=O)N(C[C@@H]1CCCO1)[C@@H]1CC(C(=O)NCCO)=C[C@H](Oc2c(I)cc(CO)cc2OC)[C@H]1O
- composite z-score [1]: 0.224
- composite z-score [2]: 0.164
- composite z-score [3]: 0.303
- composite z-score [4]: 0.217
- composite z-score [5]: -0.227
- composite z-score [6]: -0.273
- z-score [7]: 1.91
- composite z-score [8]: 0.0903
- composite z-score [9]: 0.701
- z-score [10]: -1.47 (inactive)

SMILES: CC(C)N1CC=CC23O[C@@H]4/C=C\CCCOC(=O)C4[C@H]2C(=O)N(CCCCCO)[C@@H]3C1=O (stereo not given in full)
- composite z-score [1]: -2.21
- composite z-score [2]: -1.79
- composite z-score [3]: -0.925
- composite z-score [4]: -3.13
- composite z-score [5]: -1.15
- composite z-score [6]: -1.03
- z-score [7]: 3.68
- composite z-score [8]: -1.52
- composite z-score [9]: -1.78
- z-score [10]: -1.32 (inactive)

SMILES: COCCCNC(=O)[C@@]1(c2ccc([N+](=O)[O-])cc2)CC(=O)N(C2CCCCC2)[C@@H]1c1ccc(CO)cc1
- composite z-score [1]: 1.13
- composite z-score [2]: 0.542
- composite z-score [3]: 0.643
- composite z-score [4]: -0.523
- composite z-score [5]: -0.0809
- composite z-score [6]: 0.269
- z-score [7]: 0.612
- composite z-score [8]: -1.4
- composite z-score [9]: -0.273
- z-score [10]: -0.501 (inactive)

SMILES: C[C@@H]1NC(=O)[C@H](Cc2ccccc2)NC(=O)[C@@]23C(=O)N[C@@H](Cc4ccccc4)C2[C@H](C)[C@@]2(C)O[C@H]2C3/C=C/C/C=C\CNC1=O (stereo not given in full)
- composite z-score [1]: 0.0093
- composite z-score [2]: -1.79
- composite z-score [3]: -0.524
- composite z-score [4]: -0.89
- composite z-score [5]: 0.216
- composite z-score [6]: 0.0447
- z-score [7]: -0.0521
- composite z-score [8]: 0.256
- composite z-score [9]: -0.906
- z-score [10]: -0.0116 (inactive)

SMILES: COc1ccc(-c2cc3c(c(-c4ccccc4)n2)[Si](C(C)C)(C(C)C)O[C@H]3c2ccccc2)cn1
- composite z-score [1]: -0.614
- composite z-score [2]: 0.438
- composite z-score [3]: -0.142
- composite z-score [4]: 0.0413
- composite z-score [5]: 0.758
- composite z-score [6]: 0.343
- z-score [7]: 0.136
- composite z-score [8]: 0.506
- composite z-score [9]: -0.0707
- z-score [10]: 0.167 (inactive)

SMILES: CO[C@H]1COC(=O)[C@@H](Cc2ccccc2)NC(=O)[C@@H](C)COC(=O)CC=C[C@@H]1C
- composite z-score [1]: -0.28
- composite z-score [2]: -0.0865
- composite z-score [3]: -0.112
- composite z-score [4]: -0.277
- composite z-score [5]: 1.24
- composite z-score [6]: 1.01
- z-score [7]: 1.3
- composite z-score [8]: 1.01
- composite z-score [9]: -0.744
- z-score [10]: -1.16 (inactive)

SMILES: CCCC=C(CCC)[C@@H](NS(=O)(=O)c1ccc(C(F)(F)F)cc1)c1ccc(-c2ccccc2)cc1
- composite z-score [1]: 0.826
- composite z-score [2]: 1.23
- composite z-score [3]: 0.998
- composite z-score [4]: 0.694
- composite z-score [5]: 1.26
- composite z-score [6]: -0.0729
- z-score [7]: 1.89
- composite z-score [8]: 0.565
- composite z-score [9]: 1.2
- z-score [10]: 2.63 (inactive)

SMILES: COc1ccc(NN2C(C(O)c3cc(OC)c(OC)c(OC)c3)C=CC3C(=O)N(C4CCCCC4)C(=O)C32)cc1 (stereo not given)
- composite z-score [1]: 0.717
- composite z-score [2]: 1.21
- composite z-score [3]: 1.06
- composite z-score [4]: 0.965
- composite z-score [5]: 0.412
- composite z-score [6]: -0.418
- z-score [7]: 0.469
- composite z-score [8]: 0.133
- composite z-score [9]: 1.22
- z-score [10]: 0.582 (inactive)

SMILES: O=[N+]([O-])c1ccc(C[n+]2ccc3ccc(O)cc3c2)o1
- composite z-score [1]: 0.0131
- composite z-score [2]: 0.275
- composite z-score [3]: 0.326
- composite z-score [4]: 0.596
- composite z-score [5]: 1.04
- composite z-score [6]: 0.227
- z-score [7]: 1.25
- composite z-score [8]: 0.392
- composite z-score [9]: 1.12
- z-score [10]: -2 (inactive)
